# Measured values published in PubChem BioAssay AID1159580 (chemical genetic matrix, 2015).
# Among all 5,500 compounds or so, about 2,000 (36%) were called active. About 18% were inconclusive and are not listed. The list shows a part of the results. Unmarked numbers belong to inactive results. No stated cut-off is given here; in the data, active means normalized growth mostly below about 0.91 (no sharp cut-off); inconclusive means no clear call, values can overlap the other calls; inactive means mostly above about 0.92.
# Test: chemical genetic growth profiling, strain panel (AID 1159580);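 further: tested at 20 µM; growth read once vehicle control cultures reached saturation at 30 °C; 1 = growth at the plate median or of vehicle wells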
# Details: S. cerevisiae deletion strains, growth OD
structure (smiles),measurement,setting,value
COc1ccc2c(c1)OC/C(=C/c1ccc(OC)c(OC)c1)C2=O,normalized growth,"locus YJR066W, strain TOR1, stronger effect = lower value",0.903
same,normalized growth,"locus YJR075W, strain HOC1, stronger effect = lower value",0.955
same,normalized growth,"locus YKL009W, strain mrt4, stronger effect = lower value",0.973
same,normalized growth,"locus YKL068W, stronger effect = lower value",1.02
same,normalized growth,"locus YKL085W, strain MDH1 (second series), stronger effect = lower value",0.98
same,normalized growth,"locus YKL085W, strain MDH1, stronger effect = lower value",0.98
same,normalized growth,"locus YKL160W, strain elf1, stronger effect = lower value",0.758 (active)
same,normalized growth,"locus YKL190W, strain CNB1, stronger effect = lower value",0.982
same,normalized growth,"locus YKR001C, strain vps1, stronger effect = lower value",0.861 (active)
same,normalized growth,"locus YKR026C, strain gcn3, stronger effect = lower value",0.984
same,normalized growth,"locus YKR091W, strain srl3, stronger effect = lower value",0.979
same,normalized growth,"locus YLL001W, strain dnm1, stronger effect = lower value",0.845 (active)
same,normalized growth,"locus YLL026W, stronger effect = lower value",0.979
same,normalized growth,"locus YLL041C, strain sdh2, stronger effect = lower value",1.01
same,normalized growth,"locus YLR027C, strain aat2, stronger effect = lower value",0.914 (active)
same,normalized growth,"locus YLR039C, strain RIC1, stronger effect = lower value",0.727
same,normalized growth,"locus YLR058C, strain SHM2, stronger effect = lower value",0.949
same,normalized growth,"locus YLR102C, strain apc9, stronger effect = lower value",0.974
same,normalized growth,"locus YLR113W, strain HOG1, stronger effect = lower value",0.933
same,normalized growth,"locus YLR221C, strain rsa3, stronger effect = lower value",0.886 (active)
same,normalized growth,"locus YLR258W, strain gsy2, stronger effect = lower value",0.915
same,normalized growth,"locus YLR262C, strain YPT6 (second series), stronger effect = lower value",0.682 (active)
same,normalized growth,"locus YLR262C, strain YPT6, stronger effect = lower value",0.805
same,normalized growth,"locus YLR268W, strain sec22, stronger effect = lower value",0.852 (active)
same,normalized growth,"locus YLR320W, strain mms22, stronger effect = lower value",0.71 (active)
same,normalized growth,"locus YLR330W, strain CHS5, stronger effect = lower value",0.838 (active)
same,normalized growth,"locus YLR342W, strain FKS1 (second series), stronger effect = lower value",0.809
same,normalized growth,"locus YLR342W, strain FKS1, stronger effect = lower value",0.92
same,normalized growth,"locus YLR357W, strain rsc2, stronger effect = lower value",0.985
same,normalized growth,"locus YLR370C, strain arc18, stronger effect = lower value",0.962
same,normalized growth,"locus YLR371W, strain rom2, stronger effect = lower value",0.951
same,normalized growth,"locus YLR384C, strain iki3, stronger effect = lower value",1
same,normalized growth,"locus YLR418C, strain cdc73, stronger effect = lower value",0.621 (active)
same,normalized growth,"locus YML016C, strain PPZ1, stronger effect = lower value",0.989
same,normalized growth,"locus YML032C, strain rad52, stronger effect = lower value",0.955
same,normalized growth,"locus YML120C, strain ndi1, stronger effect = lower value",0.979
same,normalized growth,"locus YML124C, strain tub3, stronger effect = lower value",0.982
same,normalized growth,"locus YMR058W, strain fet3, stronger effect = lower value",0.87 (active)
same,normalized growth,"locus YMR078C, strain ctf18, stronger effect = lower value",0.981
same,normalized growth,"locus YMR125W, strain sto1, stronger effect = lower value",0.966
same,normalized growth,"locus YMR129W, stronger effect = lower value",0.996
same,normalized growth,"locus YMR205C, strain PFK2, stronger effect = lower value",0.68 (active)
same,normalized growth,"locus YMR223W, strain ubp8, stronger effect = lower value",0.941
same,normalized growth,"locus YMR231W, strain pep5, stronger effect = lower value",0.984
same,normalized growth,"locus YMR307W, strain GAS1, stronger effect = lower value",0.955
same,normalized growth,"locus YNL067W, strain RPL9B, stronger effect = lower value",0.931
same,normalized growth,"locus YNL071W, strain lat1, stronger effect = lower value",0.38 (active)
same,normalized growth,"locus YNL128W, strain TEP1, stronger effect = lower value",0.96
same,normalized growth,"locus YNL183C, strain NPR1, stronger effect = lower value",0.9
same,normalized growth,"locus YNL209W, strain ssb2, stronger effect = lower value",0.967
same,normalized growth,"locus YNL233W, strain BNI4, stronger effect = lower value",0.873
same,normalized growth,"locus YNL248C, strain rpa49, stronger effect = lower value",0.935
same,normalized growth,"locus YNL250W, strain rad50, stronger effect = lower value",0.98
same,normalized growth,"locus YNL271C, strain bni1, stronger effect = lower value",0.971
same,normalized growth,"locus YNL298W, strain CLA4, stronger effect = lower value",0.93
same,normalized growth,"locus YNL307C, strain MCK1, stronger effect = lower value",0.412 (active)
same,normalized growth,"locus YNL322C, strain KRE1 (second series), stronger effect = lower value",0.98
same,normalized growth,"locus YNR049C, strain mso1, stronger effect = lower value",0.978
same,normalized growth,"locus YNR052C, strain pop2, stronger effect = lower value",0.964
same,normalized growth,"locus YOL006C, strain TOP1, stronger effect = lower value",0.724
same,normalized growth,"locus YOL012C, strain htz1",0.627
same,normalized growth,"locus YOL147C, strain pex11, stronger effect = lower value",0.956
same,normalized growth,"locus YOR001W, strain rrp6, stronger effect = lower value",0.955
same,normalized growth,"locus YOR061W, strain CKA2, stronger effect = lower value",0.979
same,normalized growth,"locus YOR069W, strain VPS5, stronger effect = lower value",1
same,normalized growth,"locus YOR070C, strain gyp1, stronger effect = lower value",0.929
same,normalized growth,"locus YOR080W, strain dia2, stronger effect = lower value",0.986
same,normalized growth,"locus YOR083W, strain WHI5, stronger effect = lower value",0.852 (active)
same,normalized growth,"locus YOR106W, strain vam3, stronger effect = lower value",0.842 (active)
same,normalized growth,"locus YOR136W, strain idh2, stronger effect = lower value",0.967
same,normalized growth,"locus YOR144C, strain elg1, stronger effect = lower value",0.976
same,normalized growth,"locus YOR184W, strain ser1, stronger effect = lower value",0.805 (active)
same,normalized growth,"locus YOR231W, strain MKK1, stronger effect = lower value",0.921
same,normalized growth,"locus YOR265W, strain rbl2, stronger effect = lower value",0.954
same,normalized growth,"locus YOR270C, strain vph1, stronger effect = lower value",0.686 (active)
same,normalized growth,"locus YOR290C, strain snf2, stronger effect = lower value",0.813 (active)
same,normalized growth,"locus YOR316C, strain cot1, stronger effect = lower value",0.967
same,normalized growth,"locus YPL051W, strain arl3, stronger effect = lower value",0.852 (active)
same,normalized growth,"locus YPL078C, strain atp4, stronger effect = lower value",0.793 (active)
same,normalized growth,"locus YPL106C, strain sse1, stronger effect = lower value",0.841 (active)
same,normalized growth,"locus YPL240C, strain hsp82, stronger effect = lower value",0.87 (active)
same,normalized growth,"locus YPL241C, strain CIN2, stronger effect = lower value",0.994
same,normalized growth,"locus YPL256C, strain CLN2, stronger effect = lower value",0.972
same,normalized growth,"locus YPR119W, strain clb2, stronger effect = lower value",0.994
same,normalized growth,"locus YPR141C, strain kar3, stronger effect = lower value",0.996
same,normalized growth,"locus YPR163C, strain tif3, stronger effect = lower value",0.726 (active)
same,normalized growth,"locus YPR167C, strain met16, stronger effect = lower value",0.952
same,normalized growth,"strain wtn01, stronger effect = lower value",0.936
